From PubChem BioAssay (NCATS) come the findings set out here.

Records with an inconclusive call do not appear. Activity calls are given as the source filed them. Calls come from the whole dose curve. Square brackets hold non-standard residues; d marks the D form. Peptide text beside a SMILES is read from it. Nle = CCCC[C@H](N)C(=O)O
% is set by controls: 0 for no effect and ±100 for the full control effect; potency is the fitted concentration of half-maximal effect.

The nature of the assay: Confirmatory qHTS for VERO E6 Cytotoxicity Assay: Counterscreen for SARS-CoV-2 CPE Assay (AID 1508605). Note: nearly all actives have a fitted effect of over 60% in size. The following applies: cell viability luminescence; series mostly up to 20 µM; activity change, negative = cytotoxic: at the top concentration. (In qHTS, concentration-response curves come from the screen itself.)
In the case of `CCCC[C@@H](C=O)NC(=O)[C@H](CC(C)C)NC(=O)[C@H](CC(C)C)NC(C)=O` (Ac-Leu-Leu-[Nle]-aldehyde), the “activity change, negative = cytotoxic” value was -5.12% (inactive). Take `Cc1nc2ccc(Oc3ccc(F)cc3)cc2c(=O)n1C[C@H]1CCCN(C(C)C)C1`: the “activity change, negative = cytotoxic” value was -6.31% (inactive).

For `CC1(C)CC[C@]23CO[C@@]4(CCC5[C@@]6(C)CC[C@H](O[C@@H]7OC[C@H](O[C@@H]8O[C@H](CO)[C@@H](O)[C@H](O)[C@H]8O[C@@H]8OC[C@@H](O)[C@H](O)[C@H]8O)[C@H](O)[C@H]7O[C@@H]7O[C@H](CO)[C@@H](O)[C@H](O)[C@H]7O)[C@@](C)(CO)C6CC[C@@]5(C)[C@]4(C)C[C@H]2O)[C@@H]3C1` (stereo partly specified), the Potency is 3.03 µM (active). For the compound `CSc1ccc(C(=O)/C=C/c2cc(C)c(OC(C)(C)C(=O)O)c(C)c2)cc1`, the “activity change, negative = cytotoxic” value was -15.5% [at 40 µM] (inactive). Consider `CC1=CC2OC3CC(O)[C@@](C)(C34CO4)[C@@]2(C)C(O)C1=O` (stereo partly specified), for which the Potency is 3.55 µM (active). Regarding `CCN(CC)CCN(Cc1ccc(-c2ccc(C(F)(F)F)cc2)cc1)C(=O)Cn1c(SCc2ccc(F)cc2)nc(=O)c2c1CCC2`, the Potency was 10 µM (active). As to `CCC(CC)COC(=O)[C@H](C)N[P@](=O)(OC[C@H]1O[C@@](C#N)(c2ccc3c(N)ncnn23)[C@H](O)[C@@H]1O)Oc1ccccc1`, the “activity change, negative = cytotoxic” value was 0.98% (inactive).

As to `C/C=C(\C)C(=O)OC1C(C)C2(O)C3C=C(C)C(=O)C3CC(CO)=CC2C2C(C)(C)C12OC(C)=O` (stereo unspecified), the “activity change, negative = cytotoxic” value was -11% [at 10 µM] (inactive). Regarding `O=C(/C=C/c1ccccc1)NC(NC(=S)Nc1cccc2cccnc12)C(Cl)(Cl)Cl` (stereo unspecified), the “activity change, negative = cytotoxic” value is -15.1% (inactive). `COc1cc2nc(N3CCCCC3)nc(NC3CCN(C)CC3)c2cc1OC`: the Potency was 10 µM (active).

Turning to `O=C1c2ccccc2-c2nc3nnnn3nc21` (tested in a mixture with another compound), the Potency was 1.12 µM (active). Turning to `COc1ccc2c(c1)[C@]1(C[C@H]1c1ccc3c(/C=C/c4ccc(CN5C[C@@H](C)O[C@@H](C)C5)cc4)n[nH]c3c1)C(=O)N2`, the “activity change, negative = cytotoxic” value was -32.8% (inactive).

Consider `O[C@H]1[C@H]2c3cc4c(cc3CN3CCC(=C[C@@H]1O)[C@H]23)OCO4`, for which the Potency is 3.16 µM (active).

On to `COC(=O)Nc1cc(Nc2cc(NC3CC3)c3ncc(C#N)n3n2)c(Cl)c(N2CCN(C)CC2)c1`, for which the Potency is 2.51 µM (active). Same read-out and setting: under `CO[C@H]1/C=C\C=C(\C)C(=O)NC2=CC(=O)C(NCCN(C)C)=C(C[C@@H](C)C[C@H](OC)[C@H](O)[C@@H](C)/C=C(/C)[C@@H]1OC(N)=O)C2=O` stands 5.62 µM (active).

Turning to `Cc1ccc(-c2c(C(=O)CCl)n(CCCO)c3ncnc(N)c23)cc1`, the “activity change, negative = cytotoxic” value is -16.4% (inactive). Consider `CCN(CC)CCCS(=O)(=O)N[C@H](CCc1ccccc1)c1nc(Cc2ccc(Br)cc2)no1`, for which the “activity change, negative = cytotoxic” value is -13.7% (inactive). The same measure, in the same setting: under `CCCCCCCCC(=O)N[C@H](CN1CCCC1)[C@H](O)c1ccc2c(c1)OCCO2` stands -23.1% (inactive). Take `Nc1ncnc2c1c(-c1ccc(Oc3ccccc3)cc1)nn2[C@@H]1CCCNC1`: the Potency is 8.91 µM (active). Take `COc1cc(-n2cnc3cc(-c4ccc(Cl)cc4)sc3c2=O)ccc1OCCN1CCCC1`: the “activity change, negative = cytotoxic” value was -16.3% (inactive). As to `COC(=O)CC[C@@H](C)C1CCC2C3CCC4C[C@H](OC(C)=O)CCC4(C)C3C[C@H](O)C21C` (stereo partly specified), the “activity change, negative = cytotoxic” value is -2.3% (inactive). As to `C=C1Cc2c(Cl)cc3[nH]c4c5c3c2[C@@]2(O)[C@@H]1C[C@@H]2C(C)(C)O[C@H]5C1CC[C@@]2(O)[C@@]35O[C@@H]3[C@H]3OC(C)(C)[C@H]3O[C@H]5CC[C@]2(C)[C@@]41C` (stereo partly specified), the “activity change, negative = cytotoxic” value is -15.6% [at 6.64 µM] (inactive). With `COc1cc(N(C)CCN(C)C)c(N)cc1Nc1nccc(-c2cn(C)c3ccccc23)n1`, the “activity change, negative = cytotoxic” value was -7.12% (inactive). As for `CCC(C)C(=O)OC1C(C)C2(O)C(C=C(CO)CC3(O)C(=O)C(C)=CC32)C2C(C)(C)C12OC(=O)C(C)C` (stereo unspecified), the “activity change, negative = cytotoxic” value is -1.35% [at 10 µM] (inactive). Consider `COc1ccc2c(c1)CN(C(=O)CCN1CCC(Cc3ccccc3)CC1)CCS2`, for which the “activity change, negative = cytotoxic” value is -11% [at 10 µM] (inactive).

Regarding `CC/C(=C(/CC)c1ccc(O)c(CN(CC)CC)c1)c1ccc(O)c(CN(CC)CC)c1`, the “activity change, negative = cytotoxic” value is -14% (inactive). `O=C(c1ccc(-c2ccc(Cl)cc2)o1)N(Cc1ccccn1)c1ccc(N2CCNCC2)cc1`: the Potency is 11.2 µM (active). Turning to `CCCc1cc(C)[nH]c(=O)c1CNC(=O)c1cc(-c2ccnc(N3CCN(C)CC3)c2)cc2c1cnn2C(C)C`, the “activity change, negative = cytotoxic” value was -18.7% (inactive).

Regarding `COc1cc2nc(N3CCC(N4CCCCC4)CC3)nc(NC3CCCCCC3)c2cc1OC`, the Potency is 6.31 µM (active).

`CC(C)(C)c1ccc(C(=O)Nc2cc(Cl)c(Br)cc2C(=O)O)cc1`: the Potency is 10 µM (active).

With `COc1ccccc1N1CCN(CC[C@@](C)(C(=O)C2CCCCC2)c2ccccc2)CC1`, the “activity change, negative = cytotoxic” value was -13.9% (inactive).
